Data: PubChem BioAssay AID1159580 (chemical genetic matrix, 2015)
In all, about 5,500 compounds went through this assay and about 2,000 (36%) were called active. Another 18% or so got no clear call; they are omitted. No stated cut-off is given here; in the data, active means normalized growth mostly below about 0.91 (no sharp cut-off); inconclusive means no clear call, values can overlap the other calls; inactive means mostly above about 0.92. Some of the results follow.

Experiment: chemical genetic growth profiling, strain panel (AID 1159580);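 further: tested at 20 µM; growth read once vehicle control cultures reached saturation at 30 °C; 1 = growth at the plate median or of vehicle wells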
Details: growth OD

Measured: normalized growth

CCCCC(=O)O[C@]1(C(=O)CO)[C@@H](C)CC2C3CCC4=CC(=O)C=C[C@]4(C)[C@@]3(F)C(O)C[C@@]21C (some centres undefined)
inactive: S. cerevisiae deletion strains, locus YKL009W, strain mrt4, stronger effect = lower value 0.969 | S. cerevisiae deletion strains, locus YKL068W, stronger effect = lower value 0.991 | S. cerevisiae deletion strains, locus YKL085W, strain MDH1 (second series), stronger effect = lower value 0.987 | S. cerevisiae deletion strains, locus YKL085W, strain MDH1, stronger effect = lower value 0.987 | S. cerevisiae deletion strains, locus YKL160W, strain elf1, stronger effect = lower value 0.958 | S. cerevisiae deletion strains, locus YKL190W, strain CNB1, stronger effect = lower value 0.999 | S. cerevisiae deletion strains, locus YKR001C, strain vps1, stronger effect = lower value 0.972 | S. cerevisiae deletion strains, locus YKR026C, strain gcn3, stronger effect = lower value 0.97 | S. cerevisiae deletion strains, locus YKR091W, strain srl3, stronger effect = lower value 0.986 | S. cerevisiae deletion strains, locus YLL001W, strain dnm1, stronger effect = lower value 0.919 | S. cerevisiae deletion strains, locus YLL026W, stronger effect = lower value 0.964 | S. cerevisiae deletion strains, locus YLL041C, strain sdh2, stronger effect = lower value 0.991 | S. cerevisiae deletion strains, locus YLR027C, strain aat2, stronger effect = lower value 0.977 | S. cerevisiae deletion strains, locus YLR039C, strain RIC1, stronger effect = lower value 1.07 | S. cerevisiae deletion strains, locus YLR058C, strain SHM2, stronger effect = lower value 0.95 | S. cerevisiae deletion strains, locus YLR102C, strain apc9, stronger effect = lower value 1 | S. cerevisiae deletion strains, locus YLR113W, strain HOG1, stronger effect = lower value 0.956 | S. cerevisiae deletion strains, locus YLR221C, strain rsa3, stronger effect = lower value 0.993 | S. cerevisiae deletion strains, locus YLR258W, strain gsy2, stronger effect = lower value 0.99 | S. cerevisiae deletion strains, locus YLR262C, strain YPT6 (second series), stronger effect = lower value 0.948 | S. cerevisiae deletion strains, locus YLR262C, strain YPT6, stronger effect = lower value 1.01 | S. cerevisiae deletion strains, locus YLR268W, strain sec22, stronger effect = lower value 0.96 | S. cerevisiae deletion strains, locus YLR320W, strain mms22, stronger effect = lower value 0.996 | S. cerevisiae deletion strains, locus YLR330W, strain CHS5, stronger effect = lower value 0.99 | S. cerevisiae deletion strains, locus YLR342W, strain FKS1 (second series), stronger effect = lower value 1 | S. cerevisiae deletion strains, locus YLR342W, strain FKS1, stronger effect = lower value 0.973 | S. cerevisiae deletion strains, locus YLR357W, strain rsc2, stronger effect = lower value 1 | S. cerevisiae deletion strains, locus YLR370C, strain arc18, stronger effect = lower value 0.977 | S. cerevisiae deletion strains, locus YLR371W, strain rom2, stronger effect = lower value 0.984 | S. cerevisiae deletion strains, locus YLR384C, strain iki3, stronger effect = lower value 0.963 | S. cerevisiae deletion strains, locus YLR418C, strain cdc73, stronger effect = lower value 0.973 | S. cerevisiae deletion strains, locus YML016C, strain PPZ1, stronger effect = lower value 0.987 | S. cerevisiae deletion strains, locus YML032C, strain rad52, stronger effect = lower value 1 | S. cerevisiae deletion strains, locus YML120C, strain ndi1, stronger effect = lower value 0.998 | S. cerevisiae deletion strains, locus YML124C, strain tub3, stronger effect = lower value 1.01 | S. cerevisiae deletion strains, locus YMR058W, strain fet3, stronger effect = lower value 0.981 | S. cerevisiae deletion strains, locus YMR078C, strain ctf18, stronger effect = lower value 0.98 | S. cerevisiae deletion strains, locus YMR125W, strain sto1, stronger effect = lower value 0.99 | S. cerevisiae deletion strains, locus YMR129W, stronger effect = lower value 0.988 | S. cerevisiae deletion strains, locus YMR205C, strain PFK2, stronger effect = lower value 0.984 | S. cerevisiae deletion strains, locus YMR223W, strain ubp8, stronger effect = lower value 0.974 | S. cerevisiae deletion strains, locus YMR231W, strain pep5, stronger effect = lower value 0.979 | S. cerevisiae deletion strains, locus YMR307W, strain GAS1, stronger effect = lower value 0.968 | S. cerevisiae deletion strains, locus YNL067W, strain RPL9B, stronger effect = lower value 0.964 | S. cerevisiae deletion strains, locus YNL071W, strain lat1, stronger effect = lower value 0.918 | S. cerevisiae deletion strains, locus YNL128W, strain TEP1, stronger effect = lower value 0.968 | S. cerevisiae deletion strains, locus YNL153C, strain GIM3, stronger effect = lower value 0.923 | S. cerevisiae deletion strains, locus YNL183C, strain NPR1, stronger effect = lower value 0.933 | S. cerevisiae deletion strains, locus YNL209W, strain ssb2, stronger effect = lower value 0.975 | S. cerevisiae deletion strains, locus YNL233W, strain BNI4, stronger effect = lower value 0.963 | S. cerevisiae deletion strains, locus YNL248C, strain rpa49, stronger effect = lower value 0.967 | S. cerevisiae deletion strains, locus YNL250W, strain rad50, stronger effect = lower value 0.978 | S. cerevisiae deletion strains, locus YNL271C, strain bni1, stronger effect = lower value 0.971 | S. cerevisiae deletion strains, locus YNL298W, strain CLA4, stronger effect = lower value 0.977 | S. cerevisiae deletion strains, locus YNL307C, strain MCK1, stronger effect = lower value 0.979 | S. cerevisiae deletion strains, locus YNL322C, strain KRE1 (second series), stronger effect = lower value 0.954 | S. cerevisiae deletion strains, locus YNR049C, strain mso1, stronger effect = lower value 0.983 | S. cerevisiae deletion strains, locus YNR052C, strain pop2, stronger effect = lower value 0.979 | S. cerevisiae deletion strains, locus YOL006C, strain TOP1, stronger effect = lower value 0.98 | S. cerevisiae deletion strains, locus YOL012C, strain htz1 1.06 | S. cerevisiae deletion strains, locus YOL147C, strain pex11, stronger effect = lower value 0.989 | S. cerevisiae deletion strains, locus YOR001W, strain rrp6, stronger effect = lower value 0.938 | S. cerevisiae deletion strains, locus YOR061W, strain CKA2, stronger effect = lower value 0.987 | S. cerevisiae deletion strains, locus YOR069W, strain VPS5, stronger effect = lower value 0.989 | S. cerevisiae deletion strains, locus YOR070C, strain gyp1, stronger effect = lower value 0.986 | S. cerevisiae deletion strains, locus YOR080W, strain dia2, stronger effect = lower value 0.965 | S. cerevisiae deletion strains, locus YOR083W, strain WHI5, stronger effect = lower value 0.956 | S. cerevisiae deletion strains, locus YOR106W, strain vam3, stronger effect = lower value 0.929 | S. cerevisiae deletion strains, locus YOR136W, strain idh2, stronger effect = lower value 0.979 | S. cerevisiae deletion strains, locus YOR144C, strain elg1, stronger effect = lower value 0.994 | S. cerevisiae deletion strains, locus YOR184W, strain ser1, stronger effect = lower value 0.984 | S. cerevisiae deletion strains, locus YOR231W, strain MKK1, stronger effect = lower value 0.976 | S. cerevisiae deletion strains, locus YOR265W, strain rbl2, stronger effect = lower value 0.981 | S. cerevisiae deletion strains, locus YOR270C, strain vph1, stronger effect = lower value 0.88 | S. cerevisiae deletion strains, locus YOR290C, strain snf2, stronger effect = lower value 1.01 | S. cerevisiae deletion strains, locus YOR316C, strain cot1, stronger effect = lower value 0.988 | S. cerevisiae deletion strains, locus YPL051W, strain arl3, stronger effect = lower value 0.993 | S. cerevisiae deletion strains, locus YPL055C, strain LGE1, stronger effect = lower value 0.975 | S. cerevisiae deletion strains, locus YPL078C, strain atp4, stronger effect = lower value 0.927 | S. cerevisiae deletion strains, locus YPL106C, strain sse1, stronger effect = lower value 1.01 | S. cerevisiae deletion strains, locus YPL240C, strain hsp82, stronger effect = lower value 0.967 | S. cerevisiae deletion strains, locus YPL241C, strain CIN2, stronger effect = lower value 1 | S. cerevisiae deletion strains, locus YPL256C, strain CLN2, stronger effect = lower value 0.973 | S. cerevisiae deletion strains, locus YPR119W, strain clb2, stronger effect = lower value 0.993 | S. cerevisiae deletion strains, locus YPR141C, strain kar3, stronger effect = lower value 0.968 | S. cerevisiae deletion strains, locus YPR163C, strain tif3, stronger effect = lower value 0.985 | S. cerevisiae deletion strains, locus YPR167C, strain met16, stronger effect = lower value 0.984 | S. cerevisiae deletion strains, strain wtn01, stronger effect = lower value 0.992 | S. cerevisiae strains, strain wild type, stronger effect = lower value 0.985
